# Assay outcomes from PubChem BioAssay.
# Sampled rows, rich in hits. Any-hit rate of the full collection: about 32%.
# PostGolgi ctrl: yeast control strain growth, post-Golgi counter-screen; 5% of 98,000 active; AID 738; inhibition, % at 10 µM; efflux-deficient yeast background strain, growth absorbance A615, 16 h
# PostGolgi yeast: growth inhibition of a yeast mutant, post-Golgi transport screen; post-Golgi transport phenotypic cell assay; inhibition, % at 10 µM; 0.9% of 98,000 active; AID 739;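 further: yeast cells grown in 1536-well plates; yeast grown about 18 h at 30C before absorbance read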
# CYP2C9 act: CYP2C9 (human) activation. 1.4% of 96,000 active. activation factor at 5 µM. recombinant CYP2C9, luciferin-H conversion, luminescence; stronger effect = higher value; factor 1 = untreated enzyme, 0 = blocked;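 active means activation factor of 2 or more for CYP2C9 at a 5 µM dose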;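 further: 0 = sulfaphenazole-blocked wells and 1 = vehicle-only wells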
# Target sequence (P11712 whole entry, looked up): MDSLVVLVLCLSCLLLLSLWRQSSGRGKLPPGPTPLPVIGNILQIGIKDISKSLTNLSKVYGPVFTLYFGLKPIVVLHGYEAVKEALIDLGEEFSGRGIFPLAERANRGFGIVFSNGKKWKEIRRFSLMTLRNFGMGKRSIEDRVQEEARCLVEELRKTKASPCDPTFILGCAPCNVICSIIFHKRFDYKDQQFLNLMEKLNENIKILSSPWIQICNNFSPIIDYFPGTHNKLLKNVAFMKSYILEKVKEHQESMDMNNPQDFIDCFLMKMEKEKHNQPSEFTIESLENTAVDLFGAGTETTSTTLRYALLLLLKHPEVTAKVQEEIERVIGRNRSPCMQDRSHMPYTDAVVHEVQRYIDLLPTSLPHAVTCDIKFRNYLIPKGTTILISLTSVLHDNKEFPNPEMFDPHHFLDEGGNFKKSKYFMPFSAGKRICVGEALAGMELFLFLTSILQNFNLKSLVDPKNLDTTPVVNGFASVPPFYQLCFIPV
# CYP2C19 act: activators of human cytochrome P450 2C19; P33261; recombinant CYP2C19, luciferin-H EGE luminescence; stronger effect = higher value; 0 = fully inhibited enzyme, 1 = untreated enzyme; activation factor at 5 µM; 96,000 tested, under 10 active;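 active means activation factor of at least 2 at 5 µM in the primary screen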;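 further: 0 = wells with 2.5 mM tranylcypromine and 1 = vehicle-only wells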
# CYP2C19 inhib: blocks human cytochrome P450 2C19; P33261; CYP2C19 Supersomes, luciferin-H EGE luminescence, 30 min; inhibition, % at 5 µM; 21% of 96,000 active; AID 778;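 active means CYP2C19 inhibition above a set limit at 5 µM in the primary screen, cut at about 50% in these data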;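 further: plate controls were negative control wells for no effect and 2.5 mM tranylcypromine positive control for full effect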
# CYP2C9 inhib: inhibitors of human CYP2C9. P11712. inhibition, % at 5 µM. 20% of 96,000 active. CYP2C9 Supersomes, luciferin-H conversion, luminescence;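 active means blocking of liver enzyme CYP2C9 beyond about 50% at 5 µM, limit read from the data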
# The depositor's hits bear a star. Unless noted, no stated cut-off is given here; in the data, active means inhibition above about 30%; inactive means the rest.
SMILES,PostGolgi ctrl,PostGolgi yeast,CYP2C9 act,CYP2C19 act,CYP2C19 inhib,CYP2C9 inhib
C=CCSc1nc2c(sc3nc(C)cc(C)c32)c(=O)[nH]1,29,-6,0.6,0.9,9,36
CC(C)(C)C(=O)NC(=S)Nc1ccccc1C(=O)Nc1ccccc1,1,-5,1,0.8,18,-4
COc1ccc(OC)c(C(c2nnnn2CCc2ccccc2)N2CCC(C(N)=O)CC2)c1 (configuration not stated),2,4,0.9,1.1,-8,15
COCCn1c(SCC(=O)c2ccc3c(c2)OCCO3)nnc1-c1ccco1,2,-3,0.6,0.4,65*,42
CC(C)C(=O)Nc1cccc(NC(=O)CCN2C(=O)c3ccccc3S2(=O)=O)c1,10,4,0,0.1,87*,97*
CCN(Cc1ccccc1)C(=O)COC(=O)c1n[nH]c2ccccc12,5,-6,1,0.5,45,4
CSc1nnc(Nc2ccccc2C)s1,8,-6,0.7,0.3,68*,26
O=C(NC1CCCC1)c1csc2c1CCCC2,3,-5,1.2,1,5,-22
Cc1cccc(NC(=O)CSc2nc(COc3ccccc3)nc3ccccc23)c1C,3,13,0.1,0.6,39,90*
COc1ccc(CNC(=O)c2csc(Cc3ccc(OC)cc3)n2)cc1,7,0,0.3,0.5,49,67*
O=C1Nc2ccccc2C(O)(C(=O)NCc2ccco2)N1c1ccc(Cl)c(Cl)c1 (configuration not stated),3,-2,0.8,0.8,17,22
COc1cc(CNCc2cccs2)ccc1OCc1cccs1,28,0,0.8,0.5,50*,16
COc1ccc(C2NC(=O)C(C)S2)cc1 (configuration not stated),6,6,0.9,0.6,45,5
CCCCn1c(=O)nc2n(-c3ccccc3)c3ccccc3cc-2c1=O,10,-2,0.9,0.9,15,5
COc1ccc(C(=O)c2ccccc2)c(O)c1,-1,-6,0.8,0.1,86*,24
C=C(Br)Cn1c(CCC)nc2ccccc21,1,-2,1.2,0.7,34,-15
CCOC(=O)Cn1c(-c2cccnc2Cl)nc2cc(Cl)c(Cl)cc21,33*,13,0.8,0.9,10,24
c1cc2c3c(cccc3c1)NC1(CCCCCC1)N2,-5,3,0.4,0.1,87*,62*
O=S(=O)(/C=C/c1ccccc1)Oc1ccccc1,2,2,1.1,0.2,79*,-7
OCCN(Cc1ccccc1)Cc1ccc(C(F)(F)F)cc1,5,2,0.5,0,95*,50*
Cc1ccc(NC(=O)/C(C#N)=C/c2cc(C)n(-c3ccc(N4CCOCC4)c([N+](=O)[O-])c3)c2C)c(C)c1,14,9,0.8,1,-2,20
COc1ccc(CCNC(=O)c2ccc(N3CCCC3=O)cc2)cc1,5,3,0.8,0.9,7,17
COc1ccc(C(=O)NC(=S)NCCO)cc1Br,-3,0,1,1.1,-7,-3
O=C(Nc1nc2ccc(F)cc2s1)C1CCCO1 (configuration not stated),5,-3,1,1,4,0
CCOC(=O)C(C)Oc1ccsc1C(=O)OC (configuration not stated),18,6,0.9,1,2,14
SMILES,PostGolgi ctrl,PostGolgi yeast,CYP2C9 act,CYP2C19 act,CYP2C19 inhib,CYP2C9 inhib
CCOc1cc(CNc2ccc3[nH]c(=O)[nH]c3c2)ccc1OCC(=O)NC(C)(C)C,-5,-2,0.9,0.9,7,10
O=[N+]([O-])c1ccc2c(c1)C(O)n1nc(-c3ccc(Cl)cc3Cl)nc1S2 (configuration not stated),7,-3,0.9,0.9,13,12
CC(C)Cc1nnc(NC(=O)c2cc(-c3ccccc3)nc3ccccc23)s1,11,8,0.7,0.6,44,32
COc1cccc(/C=N/NC(=O)CCc2ccccc2)c1,2,19,0.9,0.4,60*,5
Cc1cccc(NC(=O)CC(C)(C)C)c1,1,-2,1,0.6,42,-3
COc1cccc(CN2CCN(S(=O)(=O)c3ccc(Br)cc3)CC2)c1,4,-6,0.4,0.1,86*,61*
N#CC(C#N)=c1ccc2c(c1)NC1(CCCCC1)N=2,5,6,0.4,0.7,30,56*
CS(=O)(=O)N1CCN(c2ccccc2NC(=O)c2ccc(-c3ccc(Cl)cc3Cl)o2)CC1,18,-9,0.5,0.8,25,50*
C=C(C)c1cccc(C(C)(C)NC(=O)N2CCC(C)CC2)c1,-2,-3,0.5,0.9,11,48
COc1cccc(NC(=S)NCCC(c2ccccc2)c2ccccc2)c1,16,-12,0.3,0.4,55*,68*
Cc1ccccc1NC(=O)CN1C(=O)COc2ccc(Cl)cc21,8,-9,0.4,0,97*,55*
COc1cccc(C(=O)NC(Cc2ccccc2)c2ccc3c(c2)OCCCO3)c1 (configuration not stated),0,11,0.2,0.5,46,75*
O=C(NC1CC1)c1cccc(Nc2ccc(-c3ccc4c(c3)OCCO4)nn2)c1,-3,-11,0.6,0.6,44,37
COc1ccc(OC)c(N(CC(=O)Nc2cccnc2)S(=O)(=O)c2ccc(C)cc2)c1,7,-6,0.1,0,95*,94*
COC(=O)c1cn(CC(=O)N2CCCCCC2)c2ccccc12,5,5,0.8,0.1,92*,23
COC(=O)c1c(NC(=O)c2nc3nc(C)cc(C(F)F)n3n2)sc2c1CCC2,34*,10,1.2,0.9,8,-22
CCOC(=O)N1CCN(C(=O)c2c(O)c3cccc4c3n(c2=O)CC4)CC1,11,-1,1,1,0,-4
COc1cc(OC)nc(NC2OC(=O)c3ccccc32)n1 (configuration not stated),2,-5,1.1,1.1,-14,-12
Cn1c(SCc2cccc3ccccc23)nnc1-c1ccco1,10,-2,1.4,0.2,83*,-40
CCCS(=O)(=O)N1CCCC(C(=O)NCCN2CCC(Cc3ccccc3)CC2)C1 (configuration not stated),-3,-2,0.4,0.8,24,65*
O=C1c2ccccc2C(=O)N1Cc1ccco1,-3,13,1,0.7,34,-4
Cc1ccc(C(=O)NCCCn2ccnc2)cn1,1,-6,0.9,0.6,35,10
COc1ccccc1N1CCN(S(C)(=O)=O)CC1,3,2,1,0.8,19,2
CSc1ccc(/C=C/C(=O)c2ccc(NC(=O)C(C)C)cc2)cc1,11,-1,0.8,0.8,16,20
